Assay results: ChEMBL document CHEMBL3988442, “University of Dundee, Small-Polar-MMV Screening Library” (2021)
For some of these results: Entries with a potency or affinity are not part of this list.

How the values were obtained:
Parameters in all cases: scale not given: direction of the effect not stated beside the values
[1] = target: Protein translocase subunit SecA (Escherichia coli (strain K12)) (UniProt P10408); assay: Assay to Identify E. coli SecA ATPase Inhibitors; format: functional; details: 30 µM
[2] = target: T1, Ubiquitin-activating enzyme e1, putative (Leishmania donovani (strain BPK282A1)) (UniProt E9BSI1); assay: Leishmania donovani Ubiquitin Activating Enzyme (LdE1); format: functional; details: 30 µM
T1 sequence (whole entry): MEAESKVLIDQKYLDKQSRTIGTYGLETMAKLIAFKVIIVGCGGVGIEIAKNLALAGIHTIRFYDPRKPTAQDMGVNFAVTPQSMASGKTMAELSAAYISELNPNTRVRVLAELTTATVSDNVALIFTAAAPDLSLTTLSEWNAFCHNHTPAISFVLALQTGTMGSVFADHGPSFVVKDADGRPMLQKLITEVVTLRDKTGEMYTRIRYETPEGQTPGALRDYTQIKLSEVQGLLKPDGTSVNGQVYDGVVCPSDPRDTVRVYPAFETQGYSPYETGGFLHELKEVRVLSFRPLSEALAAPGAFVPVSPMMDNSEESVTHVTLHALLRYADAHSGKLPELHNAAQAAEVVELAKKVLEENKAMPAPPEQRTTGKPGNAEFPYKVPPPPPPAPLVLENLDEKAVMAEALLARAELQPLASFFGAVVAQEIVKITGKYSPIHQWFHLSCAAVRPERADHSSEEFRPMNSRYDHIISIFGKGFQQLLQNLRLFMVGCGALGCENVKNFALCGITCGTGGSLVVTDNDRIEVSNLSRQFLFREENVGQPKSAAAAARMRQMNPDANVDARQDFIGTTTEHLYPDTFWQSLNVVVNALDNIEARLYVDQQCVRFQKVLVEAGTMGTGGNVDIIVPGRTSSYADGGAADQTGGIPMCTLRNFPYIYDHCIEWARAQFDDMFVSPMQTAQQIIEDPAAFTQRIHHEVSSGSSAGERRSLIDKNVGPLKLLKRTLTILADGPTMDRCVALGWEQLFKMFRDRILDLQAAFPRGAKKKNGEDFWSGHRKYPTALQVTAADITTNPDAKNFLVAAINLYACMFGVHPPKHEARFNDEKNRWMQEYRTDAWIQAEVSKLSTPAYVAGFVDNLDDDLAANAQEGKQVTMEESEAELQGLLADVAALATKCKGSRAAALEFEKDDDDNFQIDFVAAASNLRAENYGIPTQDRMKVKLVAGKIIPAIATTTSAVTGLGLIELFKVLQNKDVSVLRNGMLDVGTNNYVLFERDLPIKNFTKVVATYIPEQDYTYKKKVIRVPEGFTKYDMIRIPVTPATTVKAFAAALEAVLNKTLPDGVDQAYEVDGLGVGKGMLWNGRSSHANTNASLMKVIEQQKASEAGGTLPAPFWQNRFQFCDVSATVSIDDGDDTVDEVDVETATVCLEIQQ

[3] = target: AMP-activated protein kinase, AMPK (Homo sapiens) (UniProt P54646+O43741+P54619+Q9UGJ0+Q9Y478+Q13131+Q9UGI9); assay: AMP-dependent Kinase enzyme assay. An in vitro enzyme assay that detects ADP turnover that is directly proportional to AMPK activity. This uses naive AMPK that is activated during the assay with MK-8722; format: functional; details: 30 µM
[4] = target: Sialic acid-binding Ig-like lectin 9 (Homo sapiens) (UniProt Q9Y336); assay: Hs-Siglec9 ALPHAscreen SOP 20170721; details: 10 µM
[5] = system: Trypanosoma cruzi; assay: Trypanosoma cruzi phosphomannomutase and mannose-1-phosphate guanylyltransferase assay; format: functional; details: 10 µM
[6] = target: T2, Arginase-2, mitochondrial (Homo sapiens) (UniProt P78540); assay: in vitro enzyme assay to detect the production of urea directly proportional to the activity of Arginase II; format: functional; details: 33.3 µM; also: in the data most compounds retested in dose-response had high values
T2 sequence (whole entry): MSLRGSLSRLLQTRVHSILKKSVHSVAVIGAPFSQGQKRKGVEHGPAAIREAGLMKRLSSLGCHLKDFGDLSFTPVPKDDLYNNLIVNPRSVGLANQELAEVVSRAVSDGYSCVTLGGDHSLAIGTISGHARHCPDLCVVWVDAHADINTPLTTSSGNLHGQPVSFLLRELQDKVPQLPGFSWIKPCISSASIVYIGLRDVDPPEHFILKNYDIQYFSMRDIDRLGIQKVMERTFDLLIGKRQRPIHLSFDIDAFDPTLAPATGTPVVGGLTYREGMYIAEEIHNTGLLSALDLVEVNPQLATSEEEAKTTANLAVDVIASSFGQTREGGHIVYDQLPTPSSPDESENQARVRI

[7] = target: T3, Proteasome subunit beta (Trypanosoma cruzi) (UniProt O96673); assay: Trypanosoma cruzi proteasome chymotrypsin-like activity (TcProtChymo) assay.; also: in the data most compounds retested in dose-response had high values; format: functional; details: 9.37 µM
T3 sequence (whole entry): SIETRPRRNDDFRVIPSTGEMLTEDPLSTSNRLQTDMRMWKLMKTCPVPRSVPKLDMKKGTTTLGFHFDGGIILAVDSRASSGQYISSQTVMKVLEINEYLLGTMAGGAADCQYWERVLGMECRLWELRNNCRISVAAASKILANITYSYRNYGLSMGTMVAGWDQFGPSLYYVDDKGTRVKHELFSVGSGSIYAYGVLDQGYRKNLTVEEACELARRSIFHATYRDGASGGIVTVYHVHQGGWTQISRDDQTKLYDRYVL

[8] = organism: Homo sapiens; assay: To identify inhibition of the IFN signalling (Jak-Stat) pathway via expression of an eGFP reporter gene under the control of an IFN-stimulated response element (ISRE) containing MxA promoter.; format: functional; details: 30 µM
[9] = target: T4, Tyrosyl-tRNA synthetase, putative (Trypanosoma cruzi (strain CL Brener)) (UniProt Q4DSP6); assay: Trypanosoma cruzi tyrosyl tRNA synthetase (TcYRS) _High Tyrosine SOP; format: functional; details: 30 µM; also: in the data most compounds retested in dose-response had high values
T4 sequence (whole entry): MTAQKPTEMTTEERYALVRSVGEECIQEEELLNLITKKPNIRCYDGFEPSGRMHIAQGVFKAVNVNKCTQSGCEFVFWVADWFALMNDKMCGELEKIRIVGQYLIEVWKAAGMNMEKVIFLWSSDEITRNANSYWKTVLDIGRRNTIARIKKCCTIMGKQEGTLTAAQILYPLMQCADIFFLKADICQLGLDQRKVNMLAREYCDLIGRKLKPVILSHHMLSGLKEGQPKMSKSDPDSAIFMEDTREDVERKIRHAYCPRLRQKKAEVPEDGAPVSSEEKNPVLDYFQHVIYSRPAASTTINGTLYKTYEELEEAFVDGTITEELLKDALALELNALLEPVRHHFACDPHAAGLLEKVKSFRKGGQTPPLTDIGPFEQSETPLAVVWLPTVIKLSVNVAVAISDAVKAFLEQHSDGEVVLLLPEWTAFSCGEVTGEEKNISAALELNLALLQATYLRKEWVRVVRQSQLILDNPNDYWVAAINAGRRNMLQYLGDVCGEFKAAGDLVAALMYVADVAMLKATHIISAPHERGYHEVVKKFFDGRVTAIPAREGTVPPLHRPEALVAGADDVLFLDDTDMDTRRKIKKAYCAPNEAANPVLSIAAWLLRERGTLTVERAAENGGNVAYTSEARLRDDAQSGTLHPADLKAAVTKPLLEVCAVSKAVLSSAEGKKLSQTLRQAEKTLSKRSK

[10] = target: T4, Tyrosyl-tRNA synthetase, putative (Trypanosoma cruzi (strain CL Brener)); assay: Trypanosoma cruzi tyrosyl tRNA synthetase (TcYRS) SOP; format: functional; details: 30 µM
[11] = target: Chromo domain-containing protein 1 (Saccharomyces cerevisiae (strain ATCC 204508 / S288c) (Baker's yeast)) (UniProt P32657); assay: ScCHD-1 Enzyme Inhibition Assay; format: functional; details: 30 µM; also: in the data most compounds retested in dose-response had high values
Chromo domain-containing protein 1 (Saccharomyces cerevisiae (strain ATCC 204508 / S288c) (Baker's yeast)), sequence (P32657 whole entry, the tested form may be a part): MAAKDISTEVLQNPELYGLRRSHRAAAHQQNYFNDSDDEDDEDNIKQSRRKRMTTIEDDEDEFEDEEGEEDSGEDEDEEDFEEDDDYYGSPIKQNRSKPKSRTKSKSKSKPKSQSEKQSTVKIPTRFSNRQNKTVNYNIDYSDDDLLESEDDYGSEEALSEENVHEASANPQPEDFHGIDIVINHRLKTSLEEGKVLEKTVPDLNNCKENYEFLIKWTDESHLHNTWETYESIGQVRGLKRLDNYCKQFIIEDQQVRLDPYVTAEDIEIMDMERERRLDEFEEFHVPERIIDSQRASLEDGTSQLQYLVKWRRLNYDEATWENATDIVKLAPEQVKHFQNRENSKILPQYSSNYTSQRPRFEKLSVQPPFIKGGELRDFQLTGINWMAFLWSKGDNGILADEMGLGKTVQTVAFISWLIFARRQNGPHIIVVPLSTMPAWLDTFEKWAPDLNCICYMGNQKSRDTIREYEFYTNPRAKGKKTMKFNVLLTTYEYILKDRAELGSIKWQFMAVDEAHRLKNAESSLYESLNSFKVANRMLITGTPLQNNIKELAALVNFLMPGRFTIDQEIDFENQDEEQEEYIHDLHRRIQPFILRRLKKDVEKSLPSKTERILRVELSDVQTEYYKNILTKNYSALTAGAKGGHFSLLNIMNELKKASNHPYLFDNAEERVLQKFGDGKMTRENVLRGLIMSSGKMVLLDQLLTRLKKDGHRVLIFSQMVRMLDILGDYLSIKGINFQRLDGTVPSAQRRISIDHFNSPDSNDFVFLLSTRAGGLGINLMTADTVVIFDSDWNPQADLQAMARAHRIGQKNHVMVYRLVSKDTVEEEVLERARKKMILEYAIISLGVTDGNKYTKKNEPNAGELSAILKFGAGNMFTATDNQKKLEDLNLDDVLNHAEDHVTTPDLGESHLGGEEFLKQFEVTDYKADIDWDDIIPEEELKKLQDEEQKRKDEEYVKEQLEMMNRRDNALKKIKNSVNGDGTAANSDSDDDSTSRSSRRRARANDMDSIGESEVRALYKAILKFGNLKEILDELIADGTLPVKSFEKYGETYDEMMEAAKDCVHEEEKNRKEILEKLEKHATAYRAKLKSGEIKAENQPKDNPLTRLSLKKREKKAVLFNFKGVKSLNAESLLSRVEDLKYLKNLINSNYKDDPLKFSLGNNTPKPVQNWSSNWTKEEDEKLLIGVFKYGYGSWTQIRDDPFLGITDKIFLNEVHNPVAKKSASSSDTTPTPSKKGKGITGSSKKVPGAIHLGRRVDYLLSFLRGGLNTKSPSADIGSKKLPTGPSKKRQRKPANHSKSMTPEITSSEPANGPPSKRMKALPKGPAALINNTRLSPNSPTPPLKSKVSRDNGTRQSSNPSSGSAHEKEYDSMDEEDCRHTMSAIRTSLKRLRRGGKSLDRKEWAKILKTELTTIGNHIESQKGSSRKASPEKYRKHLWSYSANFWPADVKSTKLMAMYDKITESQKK

Protein translocase subunit SecA (Escherichia coli (strain K12)), sequence (P10408 whole entry): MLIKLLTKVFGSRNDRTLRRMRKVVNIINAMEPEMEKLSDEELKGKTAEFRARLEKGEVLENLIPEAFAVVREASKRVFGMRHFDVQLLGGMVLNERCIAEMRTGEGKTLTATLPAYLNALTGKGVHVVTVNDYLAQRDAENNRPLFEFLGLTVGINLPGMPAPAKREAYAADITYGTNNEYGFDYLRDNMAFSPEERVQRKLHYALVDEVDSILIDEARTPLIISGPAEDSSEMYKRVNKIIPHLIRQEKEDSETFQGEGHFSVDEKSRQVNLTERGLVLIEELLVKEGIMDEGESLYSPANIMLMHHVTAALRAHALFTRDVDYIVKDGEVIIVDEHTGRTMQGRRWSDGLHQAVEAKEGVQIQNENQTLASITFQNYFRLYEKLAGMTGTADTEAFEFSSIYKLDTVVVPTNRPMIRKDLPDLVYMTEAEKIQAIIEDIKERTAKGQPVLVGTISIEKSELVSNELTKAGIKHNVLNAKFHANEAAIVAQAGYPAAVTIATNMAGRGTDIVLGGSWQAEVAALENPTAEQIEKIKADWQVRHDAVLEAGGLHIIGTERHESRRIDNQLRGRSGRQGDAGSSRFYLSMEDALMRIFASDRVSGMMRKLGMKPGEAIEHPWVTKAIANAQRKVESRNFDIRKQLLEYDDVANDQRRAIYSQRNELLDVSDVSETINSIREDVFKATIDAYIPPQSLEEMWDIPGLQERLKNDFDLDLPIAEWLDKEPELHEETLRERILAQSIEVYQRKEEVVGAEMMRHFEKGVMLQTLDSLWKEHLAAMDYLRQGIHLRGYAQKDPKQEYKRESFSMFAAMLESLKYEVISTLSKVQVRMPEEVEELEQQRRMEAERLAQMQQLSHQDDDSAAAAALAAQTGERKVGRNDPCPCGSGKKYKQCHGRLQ
Sialic acid-binding Ig-like lectin 9 (Homo sapiens), sequence (Q9Y336 whole entry): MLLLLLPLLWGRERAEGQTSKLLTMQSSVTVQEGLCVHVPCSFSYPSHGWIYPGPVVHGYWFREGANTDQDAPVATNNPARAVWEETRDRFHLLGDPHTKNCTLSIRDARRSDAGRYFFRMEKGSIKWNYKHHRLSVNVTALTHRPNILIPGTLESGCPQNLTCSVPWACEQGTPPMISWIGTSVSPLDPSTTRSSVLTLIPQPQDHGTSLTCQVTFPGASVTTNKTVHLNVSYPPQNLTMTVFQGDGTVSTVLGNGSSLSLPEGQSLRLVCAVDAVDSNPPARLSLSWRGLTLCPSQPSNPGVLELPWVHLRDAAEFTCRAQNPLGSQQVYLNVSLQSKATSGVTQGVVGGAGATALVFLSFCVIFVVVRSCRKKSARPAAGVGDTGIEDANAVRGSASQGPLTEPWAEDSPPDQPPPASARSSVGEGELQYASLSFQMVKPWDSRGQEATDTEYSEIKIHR

SMILES	Percent Effect [1]	Percent Effect [2]	Percent Effect [3]	Percent Effect [4]	Percent Effect [5]	Percent Effect [6]	Percent Effect [7]	Percent Effect [8]	Percent Effect [9]	Percent Effect [10]	Percent Effect [11]
CC1(C)CC(N2Cc3nc(N)ncc3C2=O)CC(C)(C)N1	0.646%	10.4%	-3.77%	8.41%	4.23%	-35.9%	10.7%	11%	6.45%	21%	-5.13%
CNC(=O)c1cccc(C2CNCCN2C)c1 (stereo unspecified)	1.64%	14.9%	4.3%	-1.87%	-2.96%	7.19%	12.2%	-5.37%	0%	6.49%	-5.34%
Cc1ccc(-c2nc(CN3CCc4nn(C)c(=O)cc4C3)no2)cc1	-1.55%	-24.3%	7.36%	-4.73%	5.75%	2.81%	-12.8%	2.86%	-0.493%	-1.24%	-4.17%
Cc1cc(C)cc(NS(=O)(=O)c2cc3c(c(C(=O)O)c2)OCCO3)c1	-4.74%	6.33%	-7.57%	3.67%	0.308%	-5.38%	15.4%	2.08%	-10.4%	-5.06%	-26.1%
Cc1ccccc1S(=O)(=O)NC(=O)CSc1ccc2c(c1)OCCO2	-0.381%	1.39%	-0.933%	-9.91%	-3.21%	0%	10%	1.45%	-11.6%	-7.69%	0.792%
Cc1cc(N2CCCN(C(=O)Cc3ccc(O)c(Cl)c3)CC2)ccn1	-3.42%	13.7%	-3.37%	6.51%	2.18%	0.399%	22.2%	-10.9%	8.33%	18.5%	-1.79%
CN(Cc1nccs1)c1nc(-c2ccccn2)nc2c1CCNCC2	-3.65%	-1.39%	-0.513%	-2.23%	4.57%	-2.21%	8.95%	11.4%	10.5%	12.8%	-1.22%
CCN(CCNC(=O)c1ccccc1Br)C1CC1	-1.99%	-6.33%	-0.476%	-1.28%	-0.923%	7.53%	10.3%	5.43%	1.04%	-10.1%	-18%
Cc1ccsc1CNC(=O)Cc1c(C)nc2c(c1C)c(=O)[nH]n2C	-4.14%	10.4%	5.94%	8.57%	-2.06%	2.32%	5.25%	21.2%	2.86%	11.8%	-20.4%
Cc1nn(CC(=O)N2CCN(c3ccncc3)CC2)c(C)c1Cl	-3.26%	10.5%	1.94%	4.31%	1.66%	-18.9%	12.6%	16.3%	5.32%	15.6%	-7.63%
CC(C)c1nn(C)c(N2CCOCC2)c1CN[C@H](C)CO	-5.92%	7.89%	-9.46%	-5.12%	-1.96%	1.44%	3.3%	-5.23%	5.42%	6.17%	-4.66%
